Experimental data published in PubChem BioAssay (NCI).
This is part of a sample that, as a whole, favours compounds with a hit. Of some 83,000 tested, about 20% had one in any assay.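 Note: values are percent growth. 100 is the growth of untreated cells, values between 100 and 0 indicate rising inhibition; between -100 and 0 indicates cell death.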 A number with no mark means an inactive call. Calls of active or inactive are those of the source. The calls were made as follows: active = growth percent below 10; inactive = the rest.

test system: NCI-H322M lung; experiment: NCI-60 one-dose screen, 48 h (100 = growth as untreated, 0 = no growth, -100 = all killed); conditions: 10 µM unless noted

SMILES | growth
C#CCOC(=O)C(N)CSSCC(N)C(=O)O (stereo not given) | 91.2%
Nc1nc(=O)n([C@H]2CC=C(CO)O2)cc1F | 95.9%
O=C(Nc1cccc(Cl)c1)Oc1c(Cl)c(Cl)c(Cl)c(Cl)c1Cl | 109%
COc1ccccc1/C=C/C1=C(C)CCC(c2ccccc2OC)C1C (stereo not given) | 33.4%
Cc1nc2ccccc2c(/C=C/c2ccc(Br)cc2)c1C(=O)/C=C/c1ccccc1 | 35.3%
Cc1c2ccncc2c(C)c2c1c1ccccc1n2CCCCCC(=O)O | 96.1%
Cn1cc(-c2csc(-c3cn(C)c4ccc(F)cc34)n2)c2cnccc21 | 21.9%
O=C(Nc1ccccc1CNc1nc(Nc2ccc(OCCN3CCCC3)cc2)ncc1Cl)NC1CCCCC1 | 109%
NC(=O)[C@@H]1Cc2ccccc2CN1C(=O)c1ccc2c(c1)Cc1ccccc1-2 | 103%
O=C(Nc1ccccc1C(F)(F)F)C1=NCCCCN1 | 95.1%
C/C(=C(\c1ccc(OCCCN(C)C)cc1)c1ccc(OC(=O)Cc2ccccc2)cc1)c1ccc(Cl)cc1 | 86.8%
COc1cc(C)cc(-c2c(-c3cc(N4CC(O)C4)nc(-c4cccnc4)n3)cnn2C)c1 | 101%
Cn1cc(-c2ccc3occ(-c4cccc(-c5ccncc5)c4)c3n2)cn1 | 34.3%
O=C1CCc2c(sc3[nH]c(=S)n(-c4cc(C(F)(F)F)cc(C(F)(F)F)c4)c(=O)c23)C1 | 9.28% (active)
COC1CC(O)C2=C(CC3C(/C(C)=C\CC=C(C)C)CCC3(C)O2)C1=O (stereo not given) | 101%
COc1ccc(S(=O)(=O)N(C)c2oc(-c3ccc(Cl)cc3)nc2C#N)cc1 | 98.2%
O=C(CSc1nnc(-c2ccc(Cl)c(Cl)c2)n1-c1ccccc1)Nc1ccc(C(=O)/C=C/c2ccc(Cl)cc2)cc1 | 96.9%
Cc1ccc(C(F)(F)F)cc1N1CCN(C(=O)[C@H]2C[C@H]2c2ccc(C(F)(F)F)nc2)CC1 | 99.1%
COc1ccc(S(=O)(=O)NC2c3ccccc3CC2O)cc1OC (stereo not given) | 109%
CN1CCN(Cc2ccc(NC(=O)c3cncc(C#Cc4c(N)ncc5cc(F)ccc45)c3)cc2C(F)(F)F)CC1 | 40.5%

SMILES | growth
COc1ccccc1NC(=O)n1c(=O)cc(C)c2ccc(O)cc21 | 103%
CCCCCC(C)(O)C(C(=O)O)c1ccccc1 (stereo not given) | 104%
C=C(C)[C@@H]1CC[C@]2(C(=O)NC(C)=O)CC[C@]3(C)[C@H](CC[C@@H]4[C@@]5(C)CCCNC(C)(C)[C@@H]5CC[C@]43C)[C@@H]12 | 63.3%
Nc1nc(N)c2c(n1)NC(c1cccc(Nc3ccnc4cc(C(F)(F)F)ccc34)c1)CC(c1ccc(Cl)cc1)=N2 (stereo not given) | 89.3%
COc1cccc(-c2cc(-c3ccc(Nc4nc(Nc5ccc(Cl)cc5)nc(Nc5ccc(Cl)cc5)n4)cc3)nc(N)c2C#N)c1 | 99.9%
Cc1cc(=O)oc2cc(Oc3nc(-c4ccccc4)cn4c(-c5ccccc5)cnc34)ccc12 | 86%
COc1cc(OC)cc(C(=O)Nc2cnc(Nc3ccc(N4CCOCC4)nc3)nc2Oc2ccc(C(F)(F)F)cc2)c1 | 77.4%
COc1ccc(Cn2cc3c(c2)-c2oncc2CC3)cc1 | 89.6%
CN1CCN(Cn2nc(-c3cc(Cl)cc(Cl)c3Cl)oc2=S)CC1 | 101%
CC(C)(C)CC(C)(C)Nc1c(-c2c(O)c3ccccc3oc2=O)nc2sccn12 | 86.7%
O=C(O)CCCN1C(=O)CSC1=S | 100%
CC1(C)CC(=O)C2=C(C1)OC(C(=O)c1ccccc1)C2c1cccc(Oc2ccccc2)c1 (stereo not given) | 75.1%
O=C(OCc1ccc2c(Br)cc(Br)c(O)c2n1)N1CCN(C(=O)c2cc3ccccc3[nH]2)CC1 | 44.9%
COc1cc(-c2ccc(-c3ccc(C(=N)N)s3)s2)cc(OC)c1OC | 69.1%
C(CCCSC1=NCCN1)CCSC1=NCCN1 | 113%
COc1ccc(NC(=O)c2sc3nc(C)c(C(=O)c4ccccc4)cc3c2N)cc1 | 64.7%
CNc1nc2ncc(-c3c(C)noc3C)cc2n1Cc1ccccc1 | 67.1%
COC(=O)[C@H](C)NC(=O)c1ccc(NC(=O)c2[nH]c(C)c(Cl)c2Cl)c(OCCN)c1 | 101%
Cc1[nH]c(C(=O)Nc2ccc(C(N)=O)cc2OC(C)C)c(Cl)c1Cl | 100%
COc1cc(/C=N/NC(=O)c2ccc3nc(-c4ccc(Cl)cc4)[nH]c3c2)cc(OC)c1OC | 87.5%
